The record followed here is PubChem BioAssay (EPA / NIEHS).

Molecules are shown by their SMILES. “And” between values parts separate entries of the source, which are not always exact repeats. Identical values can stand only once. A structure can be active in one record and inactive in another. The source made the active and inactive calls. Rule for the calls: active = hit-call score of the fitted dose curve at least 0.9, where 1 is the maximum; inactive = score below 0.9.

Read-out in this experiment: urokinase Plasminogen Activator (uPA), PLAU (gene 5328)
The experiment is described as follows: BSK_BF4T_uPA: BioMAP Diversity Plus: BF4T Assay for urokinase Plasminogen Activator (uPA) Biomarker Activity (AID 2284275). The conditions noted are these: primary human bronchial epithelial cells with fibroblasts. The procedure:
BSK_BF4T is a cell-based, multiplexed-readout assay that uses bronchial epithelial cells and dermal fibroblasts, a human vascular primary cell, with measurements taken at 24 hours after chemical dosing in a microplate: 96-well plate.BSK_BF4TA is an assay component measured in the BSK_BF4T assay. It measures uPA antibody related to regulation of gene expression using ELISA technology.Data from the assay component BSK_BF4TA was analyzed at the endpoint, BSK_BF4TA, in the positive analysis fitting direction relative to DMSO as the negative control and baseline of activity. Using a type of binding reporter, gain or loss-of-signal activity can be used to understand protein changes. To generalize the intended target to other relatable targets, this assay endpoint is annotated to the 'protease' intended target family, where the subfamily is 'serine protease'.
The levels of cell surface (or secreted, indicated by the prefix "s") biomarker endpoints were measured by ELISA. Overt cytotoxicity to cells in confluent adherent cultures (all systems other than the BT system) was assessed by measuring total protein levels using sulforhodamine B (SRB) staining in parallel cultures at the time of biomarker measurements, indicated as SRB endpoints. For proliferation assays for adherent cell types, individual cell types are cultured at sub-confluence and relative cell numbers quantified by SRB staining at time points optimized for each system (48 h: 3C and CASM3C systems; 72 h: BT and HDF3CGF systems; 96 h: SAg system). SRB was performed by staining cells with 0.1% SRB after fixation with 10% TCA and reading wells at 560 nm.Viability and proliferation of PBMC (T cells) was quantified by Alamar Blue reduction for the SAg and BT systems. For PBMC viability (referred to as PBMC Cytotoxicity within the assay endpoint names), cells were plated (75,000/well in a 96-well plate) and then chemical samples added for 1 h before addition of activators, SEB and TSST-1 (20 ng/mL final concentration each). Cells were incubated for 90 h. Then, Alamar Blue (20 uL/well) (Invitrogen, Cat DAL1100) was added for 6 h, and the plates were read with a fluorescence microplate reader at 546/580 nm (excitation/emission). For PBMC proliferation, cells were plated and activated as above but incubated for only 16 h prior to addition of Alamar Blue. Plates were read after 6 h.
With `O=S(=O)(OCCOC(F)(F)F)C(F)(F)F`, the result was inactive.
Still for that read-out and setting: to `O=C(O)C(F)(F)C(F)(F)C(F)(F)C(F)(F)C(F)(F)C(F)(F)C(F)(F)C(F)(F)C(F)(F)C(F)(F)C(F)(F)C(F)(F)C(F)(F)F` belongs “inactive”; to `OCCCC(F)(F)C(F)(F)C(F)(F)F`, “inactive”; to `O=C(O)C(F)(F)C(F)(F)OC(F)(F)F`, “inactive”.
Still for that read-out and setting: under `OCC(F)(F)C(F)(F)C(F)(F)C(F)(F)C(F)(F)C(F)F` stands “inactive”.
On the same count and under the same terms, under `OCC(F)(F)C(F)(F)C(F)(F)C(F)(F)C(F)(F)C(F)(F)F` stands “inactive”; under `CCO[Si](CCC(F)(F)C(F)(F)C(F)(F)C(F)(F)C(F)(F)C(F)(F)F)(OCC)OCC`, “inactive”; under `FC1CC(F)(F)C(F)(F)C1(F)F` (stereo not given), “inactive”.
`C=CC(F)(F)C(F)(F)C(F)(F)C(F)(F)C(F)(F)C(F)(F)C(F)(F)C(F)(F)C=C`: the outcome was inactive.
On the same count and under the same terms, under `C=CC(=O)OCC(F)(F)C(F)(F)C(F)(F)C(F)(F)C(F)(F)C(F)(F)C(F)(F)F` stands “inactive”; under `C=C(C)C(=O)OCC(F)(F)C(F)(F)C(F)(F)F`, “inactive”.
Same read-out and setting: to `FC(F)(F)C(F)(F)C(F)(F)CI` belongs “inactive”; to `FC(F)(F)C(F)(F)C(F)(F)C(F)(F)CCI`, “inactive”.
Still for that read-out and setting: under `O=C(O)C(F)(F)C(F)(F)C(F)(F)F` stands “inactive”; under `NC(=O)C(F)(F)C(F)(F)C(F)(F)C(F)(F)F`, “inactive”; under `CC(C)(C)C(=O)CC(=O)C(F)(F)C(F)(F)C(F)(F)F`, “inactive”.
As to `FC(F)(F)C(F)(F)C(F)(F)C(F)(F)C(F)(F)C(F)(F)C(F)(F)Br`, the result was inactive.
The same measure, in the same setting: to `O=S(=O)(O)C(F)(F)C(F)(F)C(F)(F)C(F)(F)C(F)(F)C(F)(F)C(F)(F)F` belongs “inactive”; to `FC(F)(F)C(F)(F)C(F)(F)C(F)(F)C(F)(F)C(F)(F)C(F)(F)C(F)(F)F`, “inactive”; to `OCC(F)(F)C(F)(F)C(F)(F)F`, “inactive”.
Same read-out and setting: to `O=C(CC(=O)C(F)(F)C(F)(F)F)C(F)(F)F` belongs “inactive”.
Same read-out and setting: to `FC(F)(F)C(F)(F)C(F)(F)N(C(F)(F)C(F)(F)C(F)(F)F)C(F)(F)C(F)(F)C(F)(F)F` belongs “inactive”.
Broadly, the AC50 is the concentration at which the activity in the assay is half-maximal. For `C=CC(=O)OCC(F)(F)C(F)(F)C(F)(F)C(F)(F)COC(=O)C=C`, the result was inactive and the AC50 is 30 µM (active).
On to `O=C(O)C=C(C(F)(F)F)C(F)(F)F`, for which the outcome was inactive.
Same read-out and setting: under `Cc1ccc(S(=O)(=O)OCC(F)(F)C(F)(F)C(F)(F)C(F)(F)C(F)(F)C(F)F)cc1` stands “inactive”; under `O=C(O)C(F)(OC(F)(F)C(F)(OC(F)(F)C(F)(OC(F)(F)C(F)(F)C(F)(F)F)C(F)(F)F)C(F)(F)F)C(F)(F)F` (stereo not given), “inactive”.
The same measure, in the same setting: to `O=C(O)C(F)(F)C(F)(F)C(F)(F)C(F)(F)F` belongs “inactive”.
Turning to `OCCCC(F)(F)C(F)(F)C(F)(F)C(F)(F)C(F)(F)C(F)(F)C(F)(F)F`, the half-maximal activity concentration (AC50) is 47.8 µM (active) and 45.7 µM (active).
`O=S(=O)(OCC(F)F)C(F)(F)F`: the result was inactive.
Still for that read-out and setting: under `C=C(C)C(=O)OCCC(F)(F)C(F)(F)C(F)(F)C(F)(F)C(F)(C(F)(F)F)C(F)(F)F` stands “inactive”; under `N=C(N)C(F)(F)C(F)(F)C(F)(F)C(F)(F)C(F)(F)C(F)(F)C(F)(F)F`, “inactive”.
Same read-out and setting: under `O=C(O)C(F)(F)C(F)(F)F` stands “inactive”.
Consider `FC(F)(F)C(F)(F)C(F)(F)C(F)(F)C(F)(F)C(F)(F)CCS`, for which the result was inactive.
On the same count and under the same terms, to `FC(F)(F)C(F)(F)C(F)(F)C(F)(F)C(F)(F)CCI` belongs “inactive”.
On to `FC(F)(F)C(F)(F)CNCC(F)(F)C(F)(F)F`, for which the result was inactive.
For the compound `O=C(O)C(F)(F)C(F)(F)C(F)(F)C(F)(F)C(F)(F)C(F)(F)C(F)(F)C(F)(F)C(F)(F)C(F)F`, the concentration at half-maximal activity (AC50) is 41.3 µM (active) and 17.5 µM (active).
As to `FC(F)(Br)C(F)(F)C(F)(F)C(F)(F)C(F)(F)C(F)(F)Br`, the result was inactive.
Same read-out and setting: under `FC(F)(F)C(F)(F)C(F)(F)C(F)(F)C(F)(F)C(F)(F)C(F)(F)I` stands “inactive”; under `O=C(O)C(F)(OC(F)(F)C(F)(OC(F)(F)C(F)(F)C(F)(F)F)C(F)(F)F)C(F)(F)F` (stereo not given), “inactive”.
